Compound activity (PubChem)
Sampled rows, rich in hits. Any-hit rate of the full collection: about 9.9%.
KB-3-1 cytotox – qHTS assay for MDR1-selective chemotherapeutics: Primary screen using the parental adenocarcinoma cell KB-3-1 | actives 1.4% (n = 400,000) | Potency, µM (highest dose often 46.1 µM), hits mostly cytotoxic | KB-3-1 viability, CellTiter-Glo ATP luminescence, 72 h; further: potency means the concentration at half of the fitted maximal effect; on the % scale 0 is the no-effect control and ±100 the full control effect; nearly all actives have a fitted effect of over 60% in size
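Parental KB-3-1 adenocarcinoma cells in phenol-red-free DMEM with 10% FBS were pin-treated with compounds at several concentrations, incubated 72 h at 37 °C, and viability read by CellTiter-Glo luminescence; concentration-effect curves were fitted after normalization.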
IL-1B inflam inh – qHTS for Inhibitors of Inflammasome Signaling: IL-1-beta AlphaLISA Primary Screen | THP-1 LPS/ATP IL-1B secretion, AlphaLISA, 16 h; hits give low values | activity change, % at 57.5 µM | actives 4.7% (n = 360,000) | AID 743279, 2014; in the data active means activity change below about -50%; inconclusive means mostly about -30% to -49%; further: on the % scale 0 is the no-effect control and ±100 the full control effect
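THP-1 cells pretreated 1 hr with compounds (up to 57.5 uM final), then stimulated with LPS (250 ng/mL final) plus ATP (1.25 mM final); secreted IL-1B measured by AlphaLISA after 16 hr, decreased signal indicating inhibition.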
SW480 rereplic – A quantitative high throughput screen for small molecules that induce DNA re-replication in SW480 colon adenocarcinoma cells; SW480 DNA re-replication, Hoechst DNA content imaging, 48 h; Potency, µM (top dose mostly 46.1 µM), for inactives: top-dose re-replication activation, most hits filed as activators; actives 1.8% (n = 340,000); AID 624297, 2012; further: potency means the concentration at half of the fitted maximal effect; % of control where 0% means no effect; nearly all actives have a fitted effect of over 55% in size
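Image-based read-out: total Hoechst fluorescence of nuclei (405 nm excitation, 500-530 nm emission), with hits raising the fraction of high-intensity nuclei. SW480 colon cells incubated 48 hr with compounds at 37 C.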
MCF10A rereplic – A quantitative high throughput screen for small molecules that induce DNA re-replication in MCF 10a normal breast cells | MCF 10A DNA re-replication, Hoechst nuclear intensity, 48 h | Potency, µM (highest dose often 46.1 µM), without a hit: top-dose activity, positive = re-replication, hits mostly activators | actives 2.9% (n = 350,000); further: potency means the concentration at half of the fitted maximal effect; % of control where 0% means no effect; nearly all actives have a fitted effect of over 50% in size
KB-V1 MDR tox – qHTS assay for MDR1-selective chemotherapeutics: Primary screen using the drug-selected MDR subline cells KB-V1. KB-V1 MDR cells viability, CellTiter-Glo, 72 h. actives 3.4% (n = 400,000). Potency, µM (top dose mostly 46.1 µM), hits mostly cytotoxic; further: potency means the concentration at half of the fitted maximal effect; on the % scale 0 is the no-effect control and ±100 the full control effect; nearly all actives have a fitted effect of over 60% in size
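Luminescent ATP read-out (CellTiter-Glo, 10 min) measures survival of drug-selected KB-V1 MDR cells after 72 h, 37 degrees C compound exposure. Medium: phenol-red-free DMEM, 10% FBS. Values from fitted concentration-response curves.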
Numbers without * were called inactive. Unless noted, the call rests on the fitted dose curve; in most records, active means well fitted curve in the direction sought with a large enough effect; inconclusive means small, poorly fitted or top-dose-only effect, or another doubt; inactive means no such curve, though single readings can be large; an effect the other way counts as inactive or inconclusive.

What do the screens show for `Cc1ccc(NC(=O)N2CCN(Cc3nc4ccc(C)cc4o3)CC2)c(Cl)c1`?
KB-3-1 cytotox: inactive; KB-V1 MDR tox: inactive

Results for CCOC(=O)c1c(/N=C/N(C)C)sc(/C=N/Nc2ccccc2)c1-c1ccccc1 ?
KB-3-1 cytotox: inactive; IL-1B inflam inh: -4; SW480 rereplic: inconclusive; MCF10A rereplic: 21µM*; KB-V1 MDR tox: inactive

Results for Cn1nccc1C(=O)Nc1sc2c(c1C#N)CCCC2 ?
KB-3-1 cytotox: inactive; IL-1B inflam inh: inconclusive; SW480 rereplic: 2%; MCF10A rereplic: -13%; KB-V1 MDR tox: inactive

What do the screens show for `O=C(Nc1cccc(Cl)c1)c1cc(N=Nc2ccc([N+](=O)[O-])cc2Cl)ccc1O`?
KB-3-1 cytotox: 21µM*; IL-1B inflam inh: 23; SW480 rereplic: 6%; MCF10A rereplic: 3%; KB-V1 MDR tox: inconclusive

Results for CN(C)CC/C=C1\c2ccc(F)cc2Sc2cc(F)c(Cl)cc21 ?
KB-3-1 cytotox: inactive; IL-1B inflam inh: -61*; SW480 rereplic: inconclusive; MCF10A rereplic: inconclusive; KB-V1 MDR tox: inactive

Results for COc1ccc(NC(=O)c2c(C)nn(Cc3ccccc3)c2Cl)cc1S(=O)(=O)N1CCOCC1 ?
KB-3-1 cytotox: inactive; IL-1B inflam inh: 1; SW480 rereplic: 14%; MCF10A rereplic: 2.1µM*; KB-V1 MDR tox: inactive

Results for Cc1ccc(C(=O)N(C)c2ccc(OCC(=O)N3c4ccc(C)cc4C4CN(C)CCC43)cc2)cc1 (stereo not drawn) ?
KB-3-1 cytotox: inactive; IL-1B inflam inh: -60*; SW480 rereplic: 9%; MCF10A rereplic: 14%; KB-V1 MDR tox: inactive

Results for O=C(Nc1nc([C@@H]2O[C@H](CO)[C@@H](O)[C@H](O)[C@H]2O)cs1)NC(c1ccccc1)c1ccccc1 ?
KB-3-1 cytotox: 18µM*; IL-1B inflam inh: -15; KB-V1 MDR tox: inactive

What do the screens show for `C[C@H](NC(=O)OC(C)(C)C)c1nnc(SCc2ccc(Cl)cc2Cl)o1`?
KB-3-1 cytotox: inconclusive; KB-V1 MDR tox: 18µM*

What do the screens show for `CC(C)c1ccc(-c2c(C#N)c(N)nc(SCC(=O)N3CCCCCC3)c2C#N)cc1`?
KB-3-1 cytotox: inactive; IL-1B inflam inh: 19; SW480 rereplic: 4%; MCF10A rereplic: 15%; KB-V1 MDR tox: inactive

What do the screens show for `O=C(OCCCN=C1NS(=O)(=O)c2ccccc21)c1ccc([N+](=O)[O-])cc1`?
KB-3-1 cytotox: inactive; IL-1B inflam inh: 8; SW480 rereplic: -5%; MCF10A rereplic: 0%; KB-V1 MDR tox: inactive

Results for O=C(/C=C/c1ccco1)NC(=S)Nc1cccc(-c2nc3ccccc3o2)c1 ?
KB-3-1 cytotox: inconclusive; IL-1B inflam inh: 37; SW480 rereplic: 9.2µM*; MCF10A rereplic: 3.7µM*; KB-V1 MDR tox: 8.2µM*

Results for O=C(N/N=C/c1cccc(O)c1)c1ccccc1O ?
KB-3-1 cytotox: inactive; IL-1B inflam inh: -15; SW480 rereplic: 3%; MCF10A rereplic: 0%; KB-V1 MDR tox: inactive

What do the screens show for `C#CCN1C(=O)S/C(=C\c2ccc(-c3ccc(C(=O)O)cc3C)o2)C1=O`?
KB-3-1 cytotox: inactive; IL-1B inflam inh: 30; SW480 rereplic: 20%; MCF10A rereplic: -6%; KB-V1 MDR tox: inactive

Results for COC(=O)c1cc2occc2n1CC(=O)Nc1cc(OC)cc(OC)c1 ?
KB-3-1 cytotox: inactive; IL-1B inflam inh: -52*; SW480 rereplic: -4%; MCF10A rereplic: -18%; KB-V1 MDR tox: inactive

How did O=C(NCCN1CCOCC1)C1CCC(CNS(=O)(=O)c2ccc(Cl)cc2)CC1 (stereo not drawn) do in these assays?
KB-3-1 cytotox: inactive; IL-1B inflam inh: -4; SW480 rereplic: 4%; MCF10A rereplic: 16µM*; KB-V1 MDR tox: inactive

Results for CCOC(=O)C(NC(=O)c1ccccc1)(OCc1ccc(F)cc1)C(F)(F)F (stereo not drawn) ?
KB-3-1 cytotox: inactive; IL-1B inflam inh: -5; SW480 rereplic: -5%; MCF10A rereplic: -1%; KB-V1 MDR tox: inactive

What do the screens show for `Cc1nnc(C)c2c(C)n(-c3ccc(Cl)c(N)c3)c(C)c12`?
KB-3-1 cytotox: inactive; IL-1B inflam inh: -9; SW480 rereplic: 8%; MCF10A rereplic: inconclusive; KB-V1 MDR tox: inactive

Results for COc1ccc(NC(=O)COC(=O)CNS(=O)(=O)c2ccccc2)cc1OC ?
KB-3-1 cytotox: inactive; IL-1B inflam inh: 15; SW480 rereplic: 5%; MCF10A rereplic: -37%; KB-V1 MDR tox: inactive

Results for Cc1ccc(-c2cc(NC(=O)c3ccccc3Cl)on2)cc1 ?
KB-3-1 cytotox: inactive; KB-V1 MDR tox: inactive

What do the screens show for `O=C(CNCC1CCCO1)Nc1ccccc1N1CCCCCC1` (stereo not drawn)?
KB-3-1 cytotox: inactive; IL-1B inflam inh: 8; SW480 rereplic: -3%; MCF10A rereplic: 14%; KB-V1 MDR tox: 6.5µM*

Results for Cc1ccc(CCNC(=O)C2COc3ccccc3C2)cc1 (stereo not drawn) ?
KB-3-1 cytotox: inactive; KB-V1 MDR tox: inconclusive

What do the screens show for `COc1cc2c(cc1OC)CN(S(=O)(=O)c1cccs1)CC2`?
KB-3-1 cytotox: inactive; IL-1B inflam inh: 11; SW480 rereplic: 108%; MCF10A rereplic: -98%; KB-V1 MDR tox: 18µM*

What do the screens show for `C=CCSc1nnc(COc2ccc(=O)n(-c3ccccc3)n2)n1CC`?
KB-3-1 cytotox: inactive; IL-1B inflam inh: -2; SW480 rereplic: 1%; MCF10A rereplic: -8%; KB-V1 MDR tox: inactive

How did Cc1noc(C)c1C(=O)N1CCC1(C)C(=O)NS(=O)(=O)c1cccc(F)c1 (stereo not drawn) do in these assays?
KB-3-1 cytotox: inactive; IL-1B inflam inh: -17; KB-V1 MDR tox: inactive

What do the screens show for `Cc1cccnc1Nc1nc(-c2ccccc2)cs1`?
KB-3-1 cytotox: inactive; IL-1B inflam inh: 40; SW480 rereplic: -66%; MCF10A rereplic: 10%; KB-V1 MDR tox: inactive

What do the screens show for `COc1ccc(CN(C)CC(=O)NC2CCCc3ccccc32)cc1OC` (stereo not drawn)?
KB-3-1 cytotox: inactive; IL-1B inflam inh: 39; SW480 rereplic: 4.1µM*; MCF10A rereplic: inconclusive; KB-V1 MDR tox: inconclusive

Results for O=C(NCc1ccccc1)Nc1cccn(Cc2ccccc2F)c1=O ?
KB-3-1 cytotox: inactive; IL-1B inflam inh: 0; SW480 rereplic: 10%; MCF10A rereplic: 7%; KB-V1 MDR tox: 10µM*

What do the screens show for `COc1ccc(N(CC(=O)Nc2cc(C)cc(C)c2)S(=O)(=O)c2ccccc2[N+](=O)[O-])c(OC)c1`?
KB-3-1 cytotox: inactive; IL-1B inflam inh: 1; SW480 rereplic: -4%; MCF10A rereplic: 1%; KB-V1 MDR tox: inactive

What do the screens show for `CCN(CC)CCNC(=O)c1[nH]c2ccccc2c1Sc1ccc(Cl)cc1`?
KB-3-1 cytotox: inactive; KB-V1 MDR tox: inactive
